Growth data for eight molecules are collected here from PubChem BioAssay (NCI).

The panel holds about 83,000 compounds, 20% with a hit somewhere; the sample as a whole holds those more often.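 Interpretation: 100, growth as untreated; towards 0, rising growth inhibition; 0, no net growth; 0 to -100, cell death. Compounds scoring below 10 were considered active.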 Unmarked numbers belong to inactive results. Calls of active or inactive are those of the source.

Some test systems named below: DU-145 prostate; K-562 leukemia; MALME-3M melanoma; MDA-MB-231 breast; RXF 393 renal; SF-268 CNS; SF-295 CNS; SF-539 CNS; UACC-257 melanoma; M14 melanoma; HCT-15 colon; HT29 colon; SNB-75 CNS; SNB-19 CNS; U251 CNS; PC-3 prostate; SK-MEL-5 melanoma; UACC-62 melanoma; LOX IMVI melanoma; SK-MEL-28 melanoma.
Holding throughout (experiment): NCI-60 one-dose screen, 48 h (100 = growth as untreated, 0 = no growth, -100 = all killed)
What all share (conditions): 10 µM unless noted

Regarding `C=C(C)[C@@H]1CC[C@]2(C)[C@H](C(=O)C=C3[C@@H]4C[C@](C)(C(=O)N5CCN(C)CC5)CC[C@]4(C)CC[C@]32C)[C@@]1(C)CCC#N`, the growth with DU-145 prostate was -51.6% [100 µM] (active); in the experiment on K-562 leukemia it was -4.62% [100 µM] (active); in the experiment on MALME-3M melanoma, -86.5% [100 µM] (active); with MDA-MB-231 breast it was -92.4% [100 µM] (active); in the experiment on RXF 393 renal, -86.4% [100 µM] (active); in the experiment on SF-268 CNS it was -76.2% [100 µM] (active). In addition, the growth with SF-295 CNS is -88% [100 µM] (active); in the experiment on SF-539 CNS it was -92% [100 µM] (active); with UACC-257 melanoma, -77.1% [100 µM] (active); in the experiment on M14 melanoma, -62.6% [100 µM] (active); with HCT-15 colon, -88.2% [100 µM] (active); with HT29 colon it was -53.2% [100 µM] (active). Besides, the growth with SNB-75 CNS is -92.2% [100 µM] (active); in the experiment on SNB-19 CNS, -95.8% [100 µM] (active); in the experiment with U251 CNS, -76.7% [100 µM] (active); in the experiment with PC-3 prostate it was -65.9% [100 µM] (active); in the experiment with SK-MEL-5 melanoma, -94.6% [100 µM] (active); in the experiment on UACC-62 melanoma it was -88.9% [100 µM] (active). The growth is -93.6% [100 µM] (active) in the experiment with LOX IMVI melanoma and -90.1% [100 µM] (active) in the experiment with SK-MEL-28 melanoma.
Turning to `NC(=O)c1cccc(-c2ccc(S(=O)(=O)Nc3ccc4c(c3)N(C(=O)C3CC3)CCC4)cc2)c1`, the growth in the experiment on DU-145 prostate was 76.3%; in the experiment on K-562 leukemia, 25.6%; in the experiment with MALME-3M melanoma, 39.1%; in the experiment on MDA-MB-231 breast, 46.2%; in the experiment on RXF 393 renal, 47.7%; in the experiment with SF-268 CNS, 48.8%. Further, the growth in the experiment with SF-295 CNS was 18%; in the experiment with SF-539 CNS, 26.3%; in the experiment with UACC-257 melanoma, 46.2%; in the experiment on M14 melanoma it was 95.5%; with HCT-15 colon, 91.9%; in the experiment on HT29 colon it was 13.6%. Further, the growth is 11.9% in the experiment with SNB-75 CNS; 48.3% in the experiment on SNB-19 CNS; 31.3% in the experiment on U251 CNS; 40% in the experiment on PC-3 prostate; 11.4% in the experiment on SK-MEL-5 melanoma; 26.7% in the experiment with UACC-62 melanoma. In addition, the values for the growth with LOX IMVI melanoma and with SK-MEL-28 melanoma were 41.6% and 51.7%, respectively.
As to `C=C(C)[C@@H]1CC[C@]2(C(=O)NCCCCCCN(CCCN)CCCN)CC[C@]3(C)[C@H](CC[C@@H]4[C@@]5(C)CC[C@H](OCCCN)C(C)(C)[C@@H]5CC[C@]43C)[C@@H]12`, the growth was 55% [100 µM] in the experiment with DU-145 prostate; 1.52% [100 µM] (active) in the experiment on K-562 leukemia; 43.7% [100 µM] with MALME-3M melanoma; 37.3% [100 µM] in the experiment with MDA-MB-231 breast; 69.6% [100 µM] with RXF 393 renal; 99.1% [100 µM] in the experiment on SF-268 CNS. The growth in the experiment on SF-295 CNS is 92.2% [100 µM]; in the experiment on SF-539 CNS, 79.9% [100 µM]; with UACC-257 melanoma it was 88% [100 µM]; in the experiment on M14 melanoma it was 106% [100 µM]; in the experiment on HCT-15 colon, 81.8% [100 µM]; with HT29 colon, 4.21% [100 µM] (active). In addition, the growth with SNB-75 CNS was 84.5% [100 µM]; with SNB-19 CNS it was 80.8% [100 µM]; in the experiment with U251 CNS, -39.4% [100 µM] (active); in the experiment on PC-3 prostate, 60.9% [100 µM]; in the experiment with SK-MEL-5 melanoma, 85.9% [100 µM]; in the experiment on UACC-62 melanoma, 120% [100 µM]. Moreover, the growth is 5.71% [100 µM] (active) in the experiment with LOX IMVI melanoma and 101% [100 µM] with SK-MEL-28 melanoma.
Turning to `O=C(Nc1ccc(F)cc1)c1ccccc1`, the growth was 104% in the experiment on DU-145 prostate; 103% in the experiment on K-562 leukemia; 98.8% in the experiment on MALME-3M melanoma; 105% in the experiment with MDA-MB-231 breast; 116% with RXF 393 renal; 105% in the experiment with SF-268 CNS. For the same molecule, the growth is 93.4% in the experiment on SF-295 CNS; 99.3% in the experiment with SF-539 CNS; 107% in the experiment with UACC-257 melanoma; 106% in the experiment on M14 melanoma; 96.6% in the experiment on HCT-15 colon; 114% with HT29 colon. The growth with SNB-75 CNS was 106%; in the experiment on SNB-19 CNS, 101%; in the experiment with U251 CNS it was 102%; in the experiment with PC-3 prostate it was 108%; in the experiment with SK-MEL-5 melanoma, 101%; in the experiment with UACC-62 melanoma, 90.8%. Further, the growth is 105% in the experiment on LOX IMVI melanoma and 101% in the experiment on SK-MEL-28 melanoma.
Take `COc1ccc2c(c1)C(C)Cc1c(Cl)ncnc1N2C` (stereo not given): the growth in the experiment on DU-145 prostate is 35.3%; with K-562 leukemia it was 9.21% (active); in the experiment on MALME-3M melanoma, 41.4%; in the experiment on MDA-MB-231 breast, -45.3% (active); in the experiment on RXF 393 renal, -8.62% (active); in the experiment with SF-268 CNS, 10.5%. Further, the growth in the experiment on SF-295 CNS was 15.2%; with SF-539 CNS, 28%; in the experiment on UACC-257 melanoma, 13.6%; in the experiment with M14 melanoma, 12.1%; in the experiment with HCT-15 colon, 4.94% (active); with HT29 colon, -3.53% (active). Moreover, the growth is 2.7% (active) in the experiment with SNB-75 CNS; 27.7% in the experiment on SNB-19 CNS; 15.5% in the experiment with U251 CNS; 11.4% in the experiment with PC-3 prostate; -83.6% (active) with SK-MEL-5 melanoma; 0.755% (active) in the experiment with UACC-62 melanoma. Further, the growth in the experiment with LOX IMVI melanoma is -69.2% (active); with SK-MEL-28 melanoma it was 14.8%.
Turning to `O=C1Cc2c(sc3c(F)cccc23)C(c2ccccc2[N+](=O)[O-])N1` (stereo not given), the growth is 107% in the experiment on DU-145 prostate; 97.1% in the experiment with K-562 leukemia; 94.5% in the experiment on MALME-3M melanoma; 84.9% in the experiment on MDA-MB-231 breast; 125% with RXF 393 renal; 93.8% in the experiment on SF-268 CNS. In addition, the growth with SF-295 CNS was 101%; in the experiment on SF-539 CNS, 89.4%; with UACC-257 melanoma, 120%; with M14 melanoma, 101%; in the experiment on HCT-15 colon, 110%; in the experiment with HT29 colon, 112%. The growth in the experiment on SNB-75 CNS is 90%; in the experiment on SNB-19 CNS, 100%; in the experiment on U251 CNS, 85.2%; with PC-3 prostate, 100%; in the experiment with SK-MEL-5 melanoma, 97.3%; in the experiment with UACC-62 melanoma, 87.2%. Further, the growth in the experiment on LOX IMVI melanoma is 97.7%; in the experiment on SK-MEL-28 melanoma, 120%.
Regarding `CCCN1CC(c2ccc(OC)c(OC)c2)=C(c2cn(C(=O)OCC)c3ccccc23)C1=O`, the growth in the experiment on DU-145 prostate is 71.9%; with K-562 leukemia, 13.3%; in the experiment on MALME-3M melanoma, 51.6%; in the experiment on MDA-MB-231 breast, 43.3%; in the experiment with RXF 393 renal, -0.611% (active); in the experiment on SF-268 CNS, 58.2%. The growth with SF-295 CNS was 32.4%; in the experiment on SF-539 CNS it was 28.1%; in the experiment on UACC-257 melanoma, 90.1%; in the experiment on M14 melanoma, 70.4%; in the experiment on HCT-15 colon, 25.9%; in the experiment with HT29 colon it was 14.5%. Besides, the growth was -14.1% (active) in the experiment on SNB-75 CNS; 50.3% in the experiment with SNB-19 CNS; 46.7% in the experiment with U251 CNS; 32.4% in the experiment on PC-3 prostate; 22.9% in the experiment on SK-MEL-5 melanoma; 18.3% in the experiment with UACC-62 melanoma. For the same molecule, the results for the growth in the experiment on LOX IMVI melanoma and in the experiment on SK-MEL-28 melanoma were 49.6% and 73.1%, respectively.
On to `C=CCc1nc2ccccc2s1`, for which the growth in the experiment on DU-145 prostate was 114%; in the experiment on K-562 leukemia, 96.9%; with MALME-3M melanoma, 115%; in the experiment with MDA-MB-231 breast, 103%; in the experiment on RXF 393 renal, 122%; in the experiment with SF-268 CNS, 108%. Further, the growth in the experiment on SF-295 CNS is 117%; in the experiment on SF-539 CNS, 119%; in the experiment with UACC-257 melanoma, 90.4%; with M14 melanoma, 108%; in the experiment with HCT-15 colon, 94.3%; in the experiment on HT29 colon it was 89.9%. Further, the growth was 90.2% with SNB-75 CNS; 110% in the experiment on SNB-19 CNS; 100% in the experiment with U251 CNS; 88.1% in the experiment on PC-3 prostate; 114% in the experiment with SK-MEL-5 melanoma; 106% in the experiment on UACC-62 melanoma. Moreover, the growth is 99.3% in the experiment with LOX IMVI melanoma and 106% with SK-MEL-28 melanoma.
